About 83,000 compounds went through this panel and 20% of them were active in at least one assay; those are over-represented in the sample as a whole.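 Activity criterion: percent growth below 10, measured after cells in 96-well plates were exposed to a single compound concentration for 48 hours.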 Activity calls are given as the source filed them.
Columns and labels:
Test in all cases: NCI-60 one-dose screen, 48 h (100 = growth as untreated, 0 = no growth, -100 = all killed)
Details in all cases: 10 µM unless noted
T-47D breast = system: T-47D breast
BT-549 breast = system: BT-549 breast
MDA-MB-435 melanoma = system: MDA-MB-435 melanoma
SW-620 colon = system: SW-620 colon
MCF7 breast = system: MCF7 breast
HCT-116 colon = system: HCT-116 colon
HCC-2998 colon = system: HCC-2998 colon
KM12 colon = system: KM12 colon

Measured: growth

CN=S(=O)(NC(=O)c1ccc(Cl)cc1Cl)c1ccc(Br)s1 (stereo not drawn)
inactive: T-47D breast 95.8% | BT-549 breast 103% | MDA-MB-435 melanoma 97.6% | SW-620 colon 98.8% | MCF7 breast 101% | HCT-116 colon 102% | HCC-2998 colon 111% | KM12 colon 110%

CNC(=O)Cc1nc(-c2cccc(NS(=O)(=O)c3c(F)cccc3F)c2F)c(-c2ccnc(Nc3ccccc3)n2)s1
inactive: T-47D breast 60.2% | BT-549 breast 103% | MDA-MB-435 melanoma 48.3% | SW-620 colon 66.8% | MCF7 breast 86.2% | HCC-2998 colon 84.6% | KM12 colon 70.2%
active: HCT-116 colon 9.43%

Clc1cccc(Cl)c1Cn1c(-c2cncs2)nc2ccccc21
inactive: T-47D breast 64.5% | BT-549 breast 85.1% | MDA-MB-435 melanoma 44.5% | SW-620 colon 94% | MCF7 breast 92.3% | HCT-116 colon 78.8% | HCC-2998 colon 82.6% | KM12 colon 80.5%

COc1ccc2c(c1)NC(=O)CN2c1nc(C)nc2ccccc12
inactive: T-47D breast 55.5% | SW-620 colon 22% | MCF7 breast 14.9% | HCC-2998 colon 16.6%
active: BT-549 breast 1.24% | MDA-MB-435 melanoma 1.13% | HCT-116 colon 0.468% | KM12 colon 8.92%

Cc1ccc(Cn2c(-c3nonc3N)nc3ccccc32)cc1
active: MDA-MB-435 melanoma -30.8%
inactive: T-47D breast 74.6% | BT-549 breast 68.3% | SW-620 colon 28.4% | MCF7 breast 55.5% | HCT-116 colon 58.2% | HCC-2998 colon 75.1% | KM12 colon 31.6%

COc1ccc(-c2nc3sccn3c2-c2ccnc(NCCCNS(=O)(=O)c3ccc(C)cc3)n2)cc1
active: T-47D breast -6.34%
inactive: BT-549 breast 42.5% | MDA-MB-435 melanoma 23.4% | SW-620 colon 38.6% | MCF7 breast 34.3% | HCT-116 colon 25% | HCC-2998 colon 25.9% | KM12 colon 20.6%

O=C(CCC(=O)OC1CCCC1)OC1CCCC1
inactive: T-47D breast 94.1% | BT-549 breast 99.9% | MDA-MB-435 melanoma 100% | SW-620 colon 103% | MCF7 breast 95.2% | HCT-116 colon 109% | HCC-2998 colon 101% | KM12 colon 102%

C=CC(=O)N[C@H](/C=C/C(=O)OCC)Cc1ccc(-c2cc(Cl)cc(Cl)c2)cc1
inactive: T-47D breast 57.7% | BT-549 breast 84.6% | MDA-MB-435 melanoma 96.1% | SW-620 colon 91.7% | MCF7 breast 82.8% | HCT-116 colon 72.1% | HCC-2998 colon 94.6% | KM12 colon 89.8%

N#Cc1c(NC(=O)c2ccc([N+](=O)[O-])o2)[n+]([O-])c2cc(F)c(F)cc2[n+]1[O-]
inactive: T-47D breast 118% | BT-549 breast 203% | MDA-MB-435 melanoma 109% | SW-620 colon 128% | MCF7 breast 96.5% | HCT-116 colon 104% | HCC-2998 colon 106% | KM12 colon 98.9%

CCOC(=O)CC/C(C)=N\Nc1ccc([N+](=O)[O-])cc1
inactive: T-47D breast 41.8% | BT-549 breast 82.4% | MDA-MB-435 melanoma 28.4% | SW-620 colon 57.2% | MCF7 breast 79.9% | HCT-116 colon 48.7% | HCC-2998 colon 60.4% | KM12 colon 22.2%

O=C(CCl)NCCNc1nccc(Nc2ccc(S(=O)(=O)Nc3ccccn3)cc2)n1
inactive: MCF7 breast 11% | HCC-2998 colon 99.7% | KM12 colon 34%
active: T-47D breast 9.1% | BT-549 breast -5.35% | MDA-MB-435 melanoma 7.62% | SW-620 colon 8.07% | HCT-116 colon -44.6%

CN(C)c1ccc(C2CC(c3ccccc3)=NN2/C=C2\SC(=O)NC2=O)cc1 (stereo not drawn)
inactive: T-47D breast 86.7% | BT-549 breast 87% | MDA-MB-435 melanoma 83.1% | SW-620 colon 83.9% | MCF7 breast 65.4% | HCT-116 colon 85.9% | HCC-2998 colon 101% | KM12 colon 82.2%

CC[C@]1(O)C[C@@H]2CN(Cc3c([nH]c4ccccc34)[C@@](C(=O)OC)(c3cc4c(cc3OC)N(C)[C@H]3[C@@](O)(C(=O)OC)[C@H](OC(C)=O)[C@]5(CC)[C@@H]6C[C@@H]6CN6CC[C@]43[C@@H]65)C2)C1
active: BT-549 breast -23.1% | MDA-MB-435 melanoma -40% | HCT-116 colon 2.43% | HCC-2998 colon 7.42% | KM12 colon -9.75%
inactive: T-47D breast 83.3% | SW-620 colon 20.6% | MCF7 breast 14.8%

CC(C(=O)n1cc(-c2ccccc2)c(-c2ccccc2)c1)c1ccccc1 (stereo not drawn)
inactive: T-47D breast 93.4% | BT-549 breast 117% | MDA-MB-435 melanoma 104% | SW-620 colon 111% | MCF7 breast 100% | HCT-116 colon 99.8% | HCC-2998 colon 104% | KM12 colon 105%

CCCCCCCCCCC/C=C\C[C@H](O)C/C=C1/C(=O)C=C[C@@H]1C/C=C\CCCC(=O)OC
active: T-47D breast -8.92% | BT-549 breast -14.2% | MDA-MB-435 melanoma -14.5% | SW-620 colon 3.33% | HCT-116 colon -32% | HCC-2998 colon -46.5% | KM12 colon -48.5%
inactive: MCF7 breast 10.8%

COc1ccc(/C=C/c2nc(N3CCOCC3)c3cc(F)c(F)cc3n2)cc1OC
active: T-47D breast 6.31%
inactive: BT-549 breast 33.4% | MDA-MB-435 melanoma 15.8% | SW-620 colon 55.5% | MCF7 breast 15.9% | HCT-116 colon 38.7% | HCC-2998 colon 38.2% | KM12 colon 28.1%

CCN(CC)CCSc1c2ccc(Cl)cc2nc2ccc(OC)cc12
active: T-47D breast -39.9% | SW-620 colon 4.29%
inactive: BT-549 breast 107% | MDA-MB-435 melanoma 109% | MCF7 breast 33.8% | HCT-116 colon 50.3% | HCC-2998 colon 97.3% | KM12 colon 99.1%

COc1cc(C(=O)OCCCCCCCCCCC[P+](c2ccccc2)(c2ccccc2)c2ccccc2)ccc1O
active: T-47D breast -43.1% | BT-549 breast -60.8% | MDA-MB-435 melanoma -46.7% | SW-620 colon -0.568% | MCF7 breast -40.8% | HCT-116 colon -33.6% | KM12 colon -80.6%
inactive: HCC-2998 colon 19.3%

NC(=O)NNC(=O)c1ccccc1
inactive: T-47D breast 111% | BT-549 breast 107% | MDA-MB-435 melanoma 105% | SW-620 colon 108% | MCF7 breast 100% | HCT-116 colon 99.7% | HCC-2998 colon 107% | KM12 colon 103%

COc1cc(C(=O)/C=C/c2cc(C(=O)c3cc(OC)c(OC)c(OC)c3)ccc2OC)ccc1N
inactive: T-47D breast 18%
active: BT-549 breast -51.3% | MDA-MB-435 melanoma 2.47% | SW-620 colon -57.3% | MCF7 breast 6.6% | HCT-116 colon -73.8% | HCC-2998 colon -80% | KM12 colon -57.2%

COc1ccc(/C=C2\CCCC3=C2NC(C)=NC3c2ccc(OC)c(OC)c2)cc1OC (stereo not drawn)
inactive: T-47D breast 11.2% | MCF7 breast 26.3%
active: BT-549 breast -16.1% | MDA-MB-435 melanoma 1.49% | SW-620 colon -28.8% | HCT-116 colon -95.7% | HCC-2998 colon -47.8% | KM12 colon 6.19%

CCN(CC)CCCC(C)N=c1cc(Nc2cc(=NC(C)CCCN(CC)CC)c3cc(OC)ccc3o2)oc2ccc(OC)cc12 (stereo not drawn)
active: BT-549 breast -69.4% | MDA-MB-435 melanoma -87.4% | SW-620 colon -2.14% | MCF7 breast -26.8% | HCT-116 colon -21.2% | HCC-2998 colon -88.9% | KM12 colon -4.99%
inactive: T-47D breast 25.8%

NC(=O)c1ccc2c(c1)OCO2
inactive: T-47D breast 111% | BT-549 breast 110% | MDA-MB-435 melanoma 100% | SW-620 colon 98% | MCF7 breast 95.6% | HCT-116 colon 101% | HCC-2998 colon 100% | KM12 colon 103%

NC(=O)c1c(NC(=O)c2ccc3c(c2)OCO3)sc2c1CCC(=O)C2
inactive: HCC-2998 colon 12.5%
active: T-47D breast -39.7% | BT-549 breast -6.08% | MDA-MB-435 melanoma 2.97% | SW-620 colon -10.8% | MCF7 breast -7.93% | HCT-116 colon -56.3% | KM12 colon -20.6%

CCNC(=O)CCCCC(=O)c1c(C)[nH]c(/C=C2\N=C(c3ccc[nH]3)C=C2OC)c1C
active: T-47D breast -46.3% | BT-549 breast -36.1% | MDA-MB-435 melanoma -18.4% | SW-620 colon -65.4% | MCF7 breast -17.4% | HCT-116 colon -100% | KM12 colon -56.9%
inactive: HCC-2998 colon 48.6%

CSc1nc(-c2cc3ccccc3o2)cc(-c2ccc(Cl)cc2)c1C#N
inactive: T-47D breast 24.7% | BT-549 breast 115% | MDA-MB-435 melanoma 111% | SW-620 colon 71.1% | MCF7 breast 14% | HCT-116 colon 58.8% | HCC-2998 colon 85.6% | KM12 colon 40.4%

CCc1cccc(C)c1NC(=O)c1sc2nc3c(cc2c1N)C(=O)CCC3
active: MDA-MB-435 melanoma -27.5%
inactive: T-47D breast 24.4% | BT-549 breast 46.8% | SW-620 colon 28.7% | MCF7 breast 20.3% | HCT-116 colon 31.6% | HCC-2998 colon 10.2% | KM12 colon 19%

O=S(=O)(NCCCNc1cc(-c2cn(-c3ccccc3)nc2-c2cccc(O)c2)ccn1)c1ccc(C(F)(F)F)cc1
active: HCC-2998 colon -30.5%
inactive: T-47D breast 35.1% | BT-549 breast 42.2% | MDA-MB-435 melanoma 34.9% | SW-620 colon 27.4% | MCF7 breast 22% | HCT-116 colon 29% | KM12 colon 23.3%

CCC#CC[C@H]1C/C=C2/C(=O)C=C[C@@H]2C/C=C\CCCC(=O)O1
inactive: T-47D breast 24.1% | MCF7 breast 18.3%
active: BT-549 breast 0.46% | MDA-MB-435 melanoma -0.679% | SW-620 colon 0.0835% | HCT-116 colon -70.9% | HCC-2998 colon -67% | KM12 colon -48.8%

Cc1cc(C)c(S(=O)(=O)N2CCN(c3cc4c(cc3F)c(=O)c(C(=O)O)cn4C3CC3)CC2)c(C)c1
inactive: T-47D breast 62.9% | BT-549 breast 77.3% | MDA-MB-435 melanoma 76.1% | SW-620 colon 79.8% | MCF7 breast 54% | HCT-116 colon 32.2% | HCC-2998 colon 47.7% | KM12 colon 60.7%

COc1cccc(-c2nc3sccn3c2-c2ccnc(NCCCNS(=O)(=O)c3ccccc3)n2)c1
inactive: BT-549 breast 47.2% | MDA-MB-435 melanoma 40.9% | SW-620 colon 75.1% | MCF7 breast 52% | HCT-116 colon 38.6% | HCC-2998 colon 93.8% | KM12 colon 43.5%
active: T-47D breast 0.88%

Reference: PubChem BioAssay (NCI)
